An excerpt weighted towards active compounds, which were near 2.3% of everything screened.
YB-1 expression – YB-1 expression inhibition; U2OS, qRT-PCR YB-1 vs CDIP delta delta Cp, 16 h; hits give high values; zero = DMSO, each unit about twofold; delta delta Cp (YB-1 minus CDIP) (test concentration not listed); 30,000 compounds, 0.37% hits;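 active = delta delta Cp rounded down to an integer at or above 3, about 3 SD of DMSO wells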;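 also: higher means less YB-1 transcript or more CDIP transcript relative to DMSO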
ROS inducer – cancer cell ROS induction. ROS induction (% of piperlongumine), % at 10 µM. U2OS ROS induction, H2DCF-DA fluorescence. AID 624156. 46,000 compounds, 2% hits; in the data active = ROS induction above about 79%, passing the limit was not always enough; inconclusive = no clear call, values can overlap the other calls;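 also: 0% = DMSO vehicle median and 100% = reference compound median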
Starred values were filed as active, the others as inactive; u = inconclusive; x = no result given.

SMILES	YB-1 expression	ROS inducer
Cc1noc(C)c1S(=O)(=O)N(C)C[C@@H]1Oc2c(NC(=O)c3ccc(-c4nccs4)cc3)cccc2C(=O)N([C@H](C)CO)C[C@@H]1C	-0.129	42.9
Cc1nc2c(cnn2-c2ccccc2)c(=O)n1NC(=O)Nc1ccc(Cl)c(Cl)c1	9.92*	24.6
CC1CCCCN1S(=O)(=O)c1ccc(Cl)cc1 (configuration not stated)	x	-4.8
C[C@@H]1CCCCO[C@H](CN(C)S(=O)(=O)c2ccccc2)[C@@H](C)CN([C@H](C)CO)C(=O)c2cc(NC(=O)c3ccncc3)ccc2O1	0.00166	1.2
CCCCc1c(-c2ccc(O)cc2)[nH]c2nccnc12	3.35*	3.5
CCOC(=O)CN1C(=O)S/C(=C\c2ccccc2OCc2ccccc2F)C1=O	x	102.5*
Cc1noc(C)c1S(=O)(=O)N(C)C[C@H]1Oc2c(NC(=O)c3ccc(-c4nccs4)cc3)cccc2C(=O)N([C@H](C)CO)C[C@H]1C	-0.266	106.2*
Cc1ccc(N(C(C)C(=O)Nc2ccccc2Cl)S(C)(=O)=O)cc1 (configuration not stated)	x	-1.3
C=CCSc1nnc2c(n1)OC(c1ccc(-c3ccc(F)cc3)o1)N(C(C)=O)c1ccccc1-2 (configuration not stated)	0.173	118.1*
CC(C)NC(=O)N(C)C[C@H]1Oc2c(NS(=O)(=O)c3cn(C)cn3)cccc2C(=O)N([C@H](C)CO)C[C@@H]1C	-0.507	u
CC(=O)O[C@H]1[C@H](Oc2ccccc2COC(=O)C2(O)C=CCCC2=O)O[C@H](COC(=O)C2(O)C=CCCC2=O)[C@@H](O)[C@@H]1O (some centres not stated)	0.081	89.1*
CC(C)c1ccc(C2C(C#N)=C(N)C(C#N)(C#N)C3=CCN(C)CC32)cc1 (configuration not stated)	-0.743	68.0
O=C(Nc1ccccc1)c1ccc(CSc2nnc(-c3ccncc3)n2-c2ccccc2)cc1	x	109.2*
COc1ccc(S(=O)(=O)Nc2ccc3c(c2)C(=O)N([C@@H](C)CO)C[C@@H](C)[C@H](CN(C)S(=O)(=O)c2ccc(F)cc2)O3)cc1	0.103	2.0
CCn1c2ccccc2c2cc(NC(=O)CCC3CCCCC3)ccc21	x	6.6
Cc1cc(I)ccc1NC(=O)CN(c1cccc(F)c1)S(C)(=O)=O	x	46.2
S=C(NC1CC1)N1CCCN(Cc2cccc3ccccc23)CC1	x	-2.8
COc1cc(O)c2c(=O)cc(-c3ccccc3)oc2c1OC	-0.142	59.2
C[C@@H]1CN([C@H](C)CO)C(=O)Cc2cc(NC(=O)Cc3cn(C)c4ccccc34)ccc2O[C@@H]1CN(C)C(=O)Nc1cccc2ccccc12	-0.209	16.9
C[C@H](CO)N1C[C@H](C)[C@@H](CN(C)Cc2cccc(C(=O)O)c2)OCc2cnnn2CCCC1=O	0.251	-3.9
Cc1cc(C(=O)NCCCN2CCCC2=O)no1	x	-14.8
CC(C)NC(=O)Nc1ccc2c(c1)CC(=O)N([C@H](C)CO)C[C@H](C)[C@H](CN(C)Cc1ccncc1)O2	-0.403	112.9*
CC1CCc2c(sc(NC(=S)NC(=O)c3ccc(-c4ccc(Cl)cc4)o3)c2C(N)=O)C1 (configuration not stated)	x	-40.7
COCCN1C(=O)/C(=C/c2cn(CC(=O)OC)c3ccccc23)C(=O)N(c2ccccc2)C1=O	0.0336	93.0*
CCN(CC)c1ccc(-c2cc(C(=O)O)c3c(ccc4ccccc43)n2)cc1	x	439.5*
SMILES	YB-1 expression	ROS inducer
O=C(CCSc1nc(-c2ccccc2)cs1)Nc1ccccc1	x	105.6*
O=S(=O)(C1=CC23CCCC2(C=C(S(=O)(=O)c2ccc(Cl)cc2)C3)C1)c1ccc(Cl)cc1 (configuration not stated)	-0.751	81.2*
COc1cc2oc(-c3ccccc3)cc(=O)c2c(O)c1OC	-0.0828	30.6
C[C@H](CO)N1C[C@H](C)[C@H](CN(C)Cc2ccc(-c3ccccc3)cc2)Oc2c(NC(=O)c3ccncc3)cccc2C1=O	-0.218	63.1
CSc1ccc(/C=N/N(C)S(=O)(=O)c2ccc(C)cc2)cc1	-0.299	72.1
C[C@H]1CN([C@@H](C)CO)C(=O)Cc2cc(NC(=O)CCN3CCOCC3)ccc2O[C@@H]1CN(C)Cc1ccc(Oc2ccccc2)cc1	0.0359	17.7
COc1ccc(S(=O)(=O)Nc2cccc3c2O[C@@H](CN(C)C(=O)Nc2cccc4ccccc24)[C@@H](C)CN([C@H](C)CO)C3=O)cc1	-0.471	-1.2
C=C1C(=O)O[C@H]2C1CCC(=C)[C@@H]1C[C@H](OC(=O)C=C(C)C)C(=C)[C@@H]12 (some centres not stated)	-0.993	5.8
Cc1ccc(S(=O)(=O)N(C)C[C@H]2Oc3ccc(NC(=O)Nc4c(C)noc4C)cc3CC(=O)N([C@@H](C)CO)C[C@H]2C)cc1	9.83*	-11.0
C=CCNC(=O)c1cc2c(=O)n3ccccc3nc2n(CCC)c1=N	x	55.6
CCCCc1nc2sc3c(Cl)ncnc3c2c2c1COC(C)(C)C2	x	112.9*
C[C@H]1CN([C@@H](C)CO)C(=O)c2cccc(NC(=O)c3ccc(-c4nccs4)cc3)c2O[C@H]1CN(C)Cc1ccccc1	-0.49	7.6
CC(=O)N1Cc2ccccc2C[C@]2(N=C(c3ccc(OCCCO)cc3)O[C@@H]2c2ccccc2)C1=O	0.173	33.8
Cc1cc(C(=O)Nc2cccc3c2O[C@H](CN(C)CC2CCCCC2)[C@@H](C)CN([C@@H](C)CO)C3=O)n(C)n1	-0.482	11.4
CCCCn1c2ccccc2c2nnc(SCCN3CCOCC3)nc21	x	155.3*
COc1cccc(-c2cnc3c(c2)C(=O)N([C@H](C)CO)C[C@H](C)[C@H](CN(C)C(=O)Nc2ccc4c(c2)OCO4)O3)c1	-0.567	93.9*
CCOC(=O)c1sc(SC)c2c1CC(c1ccc(OC)cc1)CC2=O (configuration not stated)	-0.381	135.8*
Cc1ccc(/C=N/N(C)S(=O)(=O)c2ccc(C)cc2)cc1	-0.313	95.1*
C[C@@H]1CN([C@@H](C)CO)C(=O)Cc2cc(NS(=O)(=O)c3ccccc3)ccc2O[C@@H]1CN(C)S(=O)(=O)c1ccc(F)cc1	0.0694	13.9
C[C@H](CO)N1C[C@H](C)[C@H](CN(C)CC2CC2)Oc2ccc(NC(=O)CCC(F)(F)F)cc2C1=O	-0.192	-16.6
Cc1ccc(S(=O)(=O)Nc2ccc3c(c2)C(=O)N([C@H](C)CO)C[C@@H](C)[C@@H](CN(C)C(=O)NC(C)C)O3)cc1	-0.431	-8.3

Bioassay records as filed in PubChem.
